This is a sample that favours compounds with a hit; in the whole collection about 11% have one here.
HCV inh – blocks hepatitis C virus; Potency, µM (highest dose often 41.8 µM), inactives show top-dose activity change, negative = inhibition, most hits filed as inhibitors; Huh7.5.1 HCVcc-Cre infection, luciferase reporter, 44 h; 3.4% of 340,000 active; note: % is set by controls: 0 for no effect and ±100 for the full control effect
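Luciferase read-out (15 sec integration) after a 15 min room-temperature substrate step quantifies HCVcc-Cre infection. Cells, 1,000 per well, had compound added 4 h post-plating, then virus at ~0.5 moi, and were cultured 44 h.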
Pf growth 96h – P. falciparum growth inhibition at 96 hour, primary screen for plastid delayed-death inhibitors. P. falciparum luciferase reporter growth, 96 h. Potency, µM (titrated, usually from 28.7 µM), for the others: top-dose activity change, negative = inhibition, usual class: inhibitors. 6.9% of 320,000 active; note: % is set by controls: 0 for no effect and ±100 for the full control effect
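Compounds incubated with erythrocytes infected by luciferase-expressing P. falciparum (2% hematocrit, 0.05% parasitemia final) for 96 hours, 37 C in 5% CO2. Growth inhibition scored as decreased luciferase luminescence.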
VACV Venus inh – inhibitors of vaccinia virus (Venus reporter) | AID 720580 | Potency, µM (doses to about 36.5 µM), for inactives: top-dose activity change, negative = inhibition, usual class: inhibitors | 0.46% of 330,000 active | Vaccinia virus Venus reporter expression, fluorescence; calls by dose curve; tested in A549 cells; note: % is set by controls: 0 for no effect and ±100 for the full control effect; nearly all actives have a fitted effect of over 30% in size
Vaccinia mCherry – vaccinia inhibition (mCherry reporter). 0.63% of 310,000 active. Potency, µM (series often up to 36.5 µM), inactives show at the top dose activity change, negative = inhibition, actives largely listed as inhibitors. AID 720579. Vaccinia virus mCherry reporter infection, fluorescence; calls by dose curve; tested in A549 cells; note: % is set by controls: 0 for no effect and ±100 for the full control effect; nearly all actives have a fitted effect of over 35% in size
Pf growth 48h – inhibits P. falciparum growth in the first generation, 48 h; P. falciparum luciferase growth in erythrocytes, 48 h; Potency, µM (titrated, usually from 28.7 µM), for inactives: top-dose activity change, negative = inhibition, most hits filed as inhibitors; 5.9% of 310,000 active; AID 504832; note: % is set by controls: 0 for no effect and ±100 for the full control effect
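A one-generation exposure of luciferase-tagged malaria parasites in RPMI 1640/Albumax erythrocyte culture, 37 C and 5% CO2. Inhibition is inferred from decreased luminescence after adding detection reagent.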
NS1 function inh – blocks influenza NS1 protein function | Potency, µM (titrated, usually from 46.1 µM), for inactives: top-dose activity, positive = more growth | 0.4% of 270,000 active | AID 2326; calls by dose curve; note: actives are rising curves; nearly all actives have a fitted effect of over 50% in size
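Recovery from NS1-induced slow growth read by OD600 in budding yeast switched to galactose assay medium (pH 6.0, -URA) at 1:100 dilution. Compound 23 nl per well; the matching strain lacking NS1 serves as control.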
The depositor's hits bear a star; i = inactive; ? = inconclusive; . = no result shown; [ ] = another dose, or the depositor's remark. Unless noted, calls come from the whole dose curve; as a rule, active = well fitted inhibition curve with a large enough effect; inconclusive = small, poorly fitted or top-dose-only effect, or another doubt; inactive = no such curve, though single readings can be large or run the other way. Potency is the fitted concentration of half-maximal effect.

SMILES	HCV inh	Pf growth 96h	VACV Venus inh	Vaccinia mCherry	Pf growth 48h	NS1 function inh
CCOC(=O)C1=C(CS(=O)(=O)c2ccc(F)cc2)NC(=O)NC1c1ccc(OCC)c(OC)c1 (configuration not stated)	.	.	-1%	3%	.	.
Nc1nonc1-n1nnc(C(=O)N/N=C/c2ccncc2)c1CSc1ccccc1	-6%	52%	-1%[7.34 µM]	-4%[7.34 µM]	35%	0%
CCOC(=O)C(C)(C)NS(=O)(=O)c1ccc(Cl)c([N+](=O)[O-])c1	?	i	-5%	0%	-10%	-26%
O=C(N/N=C/c1sc(N2CCOCC2)nc1-c1ccccc1)c1cccc(S(=O)(=O)N2CCCC2)c1	3.5µM*	?	?	?	?	-9%
Cc1ccc2nc(N(CCCN(C)C)C(=O)c3ccc(Br)s3)sc2c1	10µM*	?	-24%	-1%	?	.
CCOc1cc(C(=S)N2CCCCC2)ccc1OCC(=O)NCc1ccccc1	?	3.7µM*	-15%	i	.	5%
O=C(CNC(=O)c1ccc2c(c1)S(=O)(=O)N=C1CCCCCN12)Nc1ccc(F)c(F)c1	-3%	?	-21%	i	10µM*	.
CCOC(=O)c1cc(-c2ccccc2)n(CC(=O)NCc2ccccc2)c1C	.	.	-13%	-3%	.	.
CC(=O)N1c2ccc3ccccc3c2C2C=CCC2C1c1ccc(Br)cc1 (configuration not stated)	-23%	46%	.	.	5.9µM*	10%
C=CC[C@H](CC(=O)N(CCO)Cc1ccccc1)C(=O)N[C@H](COC(=O)[C@@H](CC=C)CC(=O)OC(C)(C)C)Cc1ccccc1	?	.	?	-1%	.	.
CC(=O)c1ccc(NC(=O)c2cn(-c3ccccc3)nc2-c2ccncc2)cc1	1%	191%	-22%	.	-3%	12%
CN1CCCN(C(=O)c2cccc3ccccc23)CC1	0%	0%	.	.	-11%	-3%
Cc1c(C(=O)N(Cc2ccccc2Cl)C2CCS(=O)(=O)C2)oc2ccccc12 (configuration not stated)	?	-25%	-13%	-23%	?	-10%
CCOc1ccc(-c2cc(N)n(S(=O)(=O)c3ccc(OC)c(OC)c3)n2)cc1	22µM*	?	-15%	i	.	7%
O=C(CC1(O)C(=O)Nc2cc(Cl)cc(Cl)c21)c1ccncc1 (configuration not stated)	11µM*	-28%	.	.	-10%	-19%
Cc1ccc(N(CC(=O)Nc2cc(Cl)ccc2Oc2ccccc2)S(C)(=O)=O)cc1C	?	8.3µM*	?	.	.	17%
Cc1cccc(C(=O)NCc2nnc(SCc3ccc(F)cc3)n2C)c1	-35%	?	-17%	i	-2%	2%
COC(=O)[C@@]12CCCN1[C@H](c1ccc(-c3ccc(OC)cc3)c(OC)c1)[C@H]1C(=O)N(C)C(=O)[C@H]12	-4%	?	-9%	-4%	8.3µM*	.
O=C(O)c1cccc(Br)c1	0.79µM*	.	-4%	2%	.	.
O=C1NC(=Nc2ccc(Cl)cc2)SC1Cc1cc(Cl)ccc1Cl (configuration not stated)	1%	?	-3%	-11%	-12%	15%
COc1ccc(-c2nc3c4ccccc4ccn3c2CN2CCCCC2)cc1OC	11µM*	?	.	.	?	-2%
C=CCNC(=O)C1CC(c2cccc(OC)c2)=NO1 (configuration not stated)	.	57%	-7%	i	10%	4%
COc1cccc(NC(=O)N(CCCN2CCOCC2)C(C)c2cc3cccc(OC)c3o2)c1 (configuration not stated)	-20%	?	-17%	.	?	-8%
O=C(N/N=C/C(Cl)=C\c1ccccc1)c1cccs1	-14%	3.7µM*	-14%	-6%	?	-40%
COc1ccc(/C=N/Nc2nc3ccccc3[nH]2)c(OC)c1OC	-20%	4.1µM*	-4%	-24%	?	1%
CCN(c1ccccc1)S(=O)(=O)c1cc(C(=O)NCC(c2ccco2)N2CCCCC2)ccc1C (configuration not stated)	?	.	-27%	?	.	.
Cc1ccc2[nH]c3c(N4CCc5ccccc5C4)ncnc3c2c1	3.5µM*	?	?	?	?	-79%
COc1ccc(S(=O)(=O)Cc2ccc(C(=O)N3CCN(c4cc(C)ccc4C)CC3)o2)cc1	-7%	4.7µM*	1%	-10%	7%	-35%

Source: PubChem (National Center for Advancing Translational Sciences (NCATS))
